Drawing on PubChem BioAssay (NCI), this text covers growth for 40 molecules.

About 83,000 compounds went through this panel and 20% of them were active in at least one assay; those are over-represented in the sample as a whole.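 Cells were grown in 96-well plates and exposed to the test compound at a single concentration for 48 hours; results are reported as percent growth, with values below 10 considered active.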 Calls of active or inactive are those of the source.

The first experiment deals with OVCAR-3 ovarian. As to the kind of experiment: NCI-60 one-dose screen, 48 h (100 = growth as untreated, 0 = no growth, -100 = all killed). Particulars: 10 µM unless noted.
Take `CC(O)c1cccc(/C(N)=N/C(N)=N/c2nc3ccccc3s2)c1` (stereo unspecified): the growth is 102% (inactive). Turning to `O=C(CN1CCN(c2cc(=O)[nH]c3ccc(F)cc23)CC1)N(c1ccccc1)c1ccccc1`, the growth was 109% (inactive). Turning to `Cn1c(SCC(=O)c2ccc(Br)cc2)nc2ccccc2c1=O`, the growth is 102% (inactive). With `O=C(CSc1nc2ccccc2c(=O)n1CCc1ccccc1)Nc1ccc(S(=O)(=O)Nc2ccc(Cl)nn2)cc1`, the growth was 98.8% (inactive). On to `CC1=C(C)C(=O)C(Nc2ccc(C)c(C)c2)=C(Br)C1=O`, for which the growth was 109% (inactive). `Cc1ccc2c(n1)C(=O)C(Cl)=C(Nc1ccc(C(C)C)cc1)C2=O`: the growth is -55.7% (active).

On to `C=C(C)[C@@H]1CC[C@]2(COCCCNCCCN)CC[C@]3(C)[C@H](CC[C@@H]4[C@@]5(C)CC[C@H](O)C(C)(C)[C@@H]5CC[C@]43C)[C@@H]12`, for which the growth is -77.5% (active). For the molecule `CCN(CC)S(=O)(=O)c1ccc(-c2nc(C(Cl)Cl)nc3cc(-c4ccc(F)cc4)nn23)cc1`, the growth is 16.8% (inactive). Take `CN1CCN(c2ccc(Nc3nc(NCCCNS(=O)(=O)c4ccc(F)cc4)c4sccc4n3)cc2)CC1`: the growth was 97.4% (inactive). On to `C#CCOc1cccc(-c2nc(N)nc(Nc3ccccc3SSc3ccccc3Nc3nc(N)nc(-c4cccc(OCC#C)c4)n3)n2)c1`, for which the growth is 79.7% (inactive).

For `O=C(CSc1nnc(-c2ccc(Cl)cc2)n1-c1ccccc1)Nc1ccc(Cl)cc1`, the growth is 57.5% (inactive). Consider `O=C(CSc1nnc(-c2ccc(Cl)cc2)n1-c1ccccc1)Nc1ccccc1Cl`, for which the growth was 91.6% (inactive). As for `CCOC(=O)c1c(NC(=O)c2cccc(C(F)(F)F)c2)sc2c3c(ccc12)OCN(C)C3`, the growth is -44.7% (active). Same read-out and setting: the value for `CCOC(=O)c1c(NCC(=O)Nc2cccc([N+](=O)[O-])c2)sc(C(C)=O)c1C` was -37.2% (active). As for `N#Cc1c(-c2cccs2)cc(-c2cnccn2)nc1SCC(=O)N/N=C/c1ccccc1`, the growth was 27.7% (inactive).

On to `COC(=O)c1ccc(NC2=C(Cl)C(=O)c3nc(C)ccc3C2=O)cc1`, for which the growth was 63.6% (inactive).

The next experiment concerns HS 578T breast. The experiment is described as above. Particulars: 10 µM unless noted.
Take `N#C/C(=C\c1ccc(-c2ccc(Cl)cc2)o1)C(=O)Nc1ncc(Cc2ccc(Br)cc2)s1`: the growth was -2.91% (active).

`O=C(COc1ccc(/C=C2\C(=O)Nc3ccc(Cl)cc32)cc1)Nc1ccc(Cl)cc1`: the growth was 77.6% (inactive).

In the case of `CC(O)c1cccc(/C(N)=N/C(N)=N/c2nc3ccccc3s2)c1` (stereo unspecified), the growth was 91.9% (inactive). As for `O=C(CN1CCN(c2cc(=O)[nH]c3ccc(F)cc23)CC1)N(c1ccccc1)c1ccccc1`, the growth is 101% (inactive). Regarding `Cn1c(SCC(=O)c2ccc(Br)cc2)nc2ccccc2c1=O`, the growth was 102% (inactive).

Take `NC(N)=NS(=O)(=O)c1ccc(N=Nc2c(N)nn(-c3ccc([N+](=O)[O-])cc3[N+](=O)[O-])c2N)cc1`: the growth was 97.9% (inactive). Still for that read-out and setting: the value for `Cc1cc2nc3c4cc(C#N)ccc4n(CCN(C)C)c3nc2cc1C` was -15% (active); that for `O=C(CCCCCCN1CC(=O)N2[C@@H](c3cccs3)c3[nH]c4ccccc4c3C[C@H]2C1=O)NO` was 81.1% (inactive).

Regarding `O=C(CSc1nc2ccccc2c(=O)n1CCc1ccccc1)Nc1ccc(S(=O)(=O)Nc2ccc(Cl)nn2)cc1`, the growth was 97.1% (inactive).

In the case of `CC1=C(C)C(=O)C(Nc2ccc(C)c(C)c2)=C(Br)C1=O`, the growth is 97.4% (inactive). On to `COc1cc(/C=C2/C(=O)Nc3ccc(Cl)cc32)ccc1OCc1ccc(Cl)cc1`, for which the growth was 94.1% (inactive). Regarding `Cc1ccc2c(n1)C(=O)C(Cl)=C(Nc1ccc(C(C)C)cc1)C2=O`, the growth was 55.6% (inactive).

On to `CN1CCN(c2ccc(Nc3nc(NCCNS(=O)(=O)c4ccccc4)c4sccc4n3)cc2)CC1`, for which the growth was 88.1% (inactive). Consider `CNC(=O)c1cc(N2CCc3cc(NC(=O)Nc4ccc(N5CCN(C)CC5)c(C(F)(F)F)c4)ccc32)ccn1`, for which the growth was 61.4% (inactive). Take `C=C(C)[C@@H]1CC[C@]2(COCCCNCCCN)CC[C@]3(C)[C@H](CC[C@@H]4[C@@]5(C)CC[C@H](O)C(C)(C)[C@@H]5CC[C@]43C)[C@@H]12`: the growth was -49.1% (active). With `CN1CCN(Cc2ccc(NC(=O)c3cncc(C#Cc4cnc5ccc(OCC6COC6)nn45)c3)cc2C(F)(F)F)CC1`, the growth is -37.3% (active). Consider `CCN(CC)S(=O)(=O)c1ccc(-c2nc(C(Cl)Cl)nc3cc(-c4ccc(F)cc4)nn23)cc1`, for which the growth is 36.4% (inactive).

Take `O=C(COc1ccc(/C=C2\C(=O)Nc3ccc(F)cc32)cc1)Nc1ccccc1`: the growth is 105% (inactive). On the same count and under the same terms, the value for `CN1CCN(c2ccc(Nc3nc(NCCCNS(=O)(=O)c4ccc(F)cc4)c4sccc4n3)cc2)CC1` was 55.6% (inactive); that for `COc1cccc(N2CCN(C3=C(Cl)C(=O)c4ncccc4C3=O)CC2)c1` was 84.4% (inactive). Regarding `C#CCOc1cccc(-c2nc(N)nc(Nc3ccccc3SSc3ccccc3Nc3nc(N)nc(-c4cccc(OCC#C)c4)n3)n2)c1`, the growth was 51.9% (inactive). For the molecule `O=C(CSc1nnc(-c2ccc(Cl)cc2)n1-c1ccccc1)Nc1ccc(Cl)cc1`, the growth was 38.4% (inactive). On to `NC(=O)n1c(=O)n(-c2cccc(C(F)(F)F)c2)c(=O)c2cc(-c3ccc(F)cc3F)ccc21`, for which the growth was -6.46% (active). On the same count and under the same terms, with `C#CCOc1ccc(/C=N/Nc2nc(-c3ccc(OC)cc3)cs2)cc1` the figure was 94% (inactive); with `O=C(CSc1nnc(-c2ccc(Cl)cc2)n1-c1ccccc1)Nc1ccccc1Cl`, 58.8% (inactive). For the molecule `CCOC(=O)c1c(NC(=O)c2cccc(C(F)(F)F)c2)sc2c3c(ccc12)OCN(C)C3`, the growth is 38.4% (inactive).

With `CN1CCN(Cc2ccc(NC(=O)c3cncc(C#Cc4cnc5ccc(OCCCS(C)(=O)=O)nn45)c3)cc2C(F)(F)F)CC1`, the growth is -24.1% (active). Consider `CCOC(=O)c1c(NCC(=O)Nc2cccc([N+](=O)[O-])c2)sc(C(C)=O)c1C`, for which the growth is -23.9% (active). Same read-out and setting: with `N#Cc1c(-c2cccs2)cc(-c2cnccn2)nc1SCC(=O)N/N=C/c1ccccc1` the figure was 40.7% (inactive); with `CN1CCN(Cc2ccc(NC(=O)c3cncc(C#Cc4cnc5ccc(O[C@@H]6CCOC6)nn45)c3)cc2C(F)(F)F)CC1`, -46.9% (active); with `O=C(CCCCCCNC(=O)c1csc(Br)n1)NO`, 58.3% (inactive). Turning to `O=C(NCCNc1cc(-c2cn(-c3ccccc3)nc2-c2cccc(O)c2)ccn1)Nc1cc(C(F)(F)F)cc(C(F)(F)F)c1`, the growth is 93.9% (inactive).

As for `COC(=O)c1ccc(NC2=C(Cl)C(=O)c3nc(C)ccc3C2=O)cc1`, the growth was 71.5% (inactive). For the molecule `CCOP(=O)(OCC)OC[C@]12CCC(C)(C)C[C@H]1C1=CC[C@@H]3[C@@]4(C)CC[C@H](OP(=O)(OCC)OCC)C(C)(C)[C@@H]4CC[C@@]3(C)[C@]1(C)CC2`, the growth is 83.2% (inactive). As to `C/C(=N/N)c1nnn(-c2ccc(Br)cc2)c1C`, the growth is 102% (inactive). `O=C(N/N=C\c1ccc(F)cc1)c1ccc2nc(-c3ccc(Br)cc3)[nH]c2c1`: the growth was 36.1% (inactive). As to `O=C1Nc2ccc(F)cc2/C1=C\C(=O)c1ccc(NS(=O)(=O)c2ccccc2)cc1`, the growth was 110% (inactive). With `CCCCCc1ccc(S(=O)(=O)Nc2cc(-c3csc(N)n3)ccc2OC)cc1`, the growth was 97.1% (inactive). The same measure, in the same setting: with `CN1CCN(c2ccc(Nc3nc(NCCNS(=O)(=O)c4ccc5ccccc5c4)c4sccc4n3)cc2)CC1` the figure was 75% (inactive); with `CCn1c2ccc(/C=N/N(C)S(=O)(=O)CCN(C)C)cc2c2cc(/C=N/N(C)S(=O)(=O)CCN(C)C)ccc21`, 76.8% (inactive).
